These results are taken from PubChem BioAssay (EPA / NIEHS).

SMILES strings stand for the structures. “And” between values parts separate entries of the source, which are not always exact repeats. Equal values may be shown once. Inconclusive results are not listed. The source made the active and inactive calls. The calls were made as follows, unless noted: active = hit-call score of the fitted dose curve at least 0.9, where 1 is the maximum; inactive = score below 0.9.

In assay [1] the target is Glucocorticoid receptor (Homo sapiens) (UniProt P04150). As to the kind of experiment: ATG_GR_TRANS: Attagene TRANS-FACTORIAL HepG2 Assay for human Glucocorticoid Receptor (GR) (AID 2282978; active = hit-call score of the fitted dose curve at least 0.9, where 1 is the maximum;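 also: activators score as hits since higher reporter transcript over DMSO is fitted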). The note with it: HepG2 Attagene TRANS GR reporter, mRNA transcription. In short, it runs like this:
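Measurement of GAL4-UAS-driven reporter mRNA in human HepG2 liver cells 24 h post-dosing, using RT-PCR with fluorescent labelling and capillary electrophoresis; the transfected constructs report exogenous NR-GAL4 chimera activity, fitted upward against DMSO.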

Assay [2] deals with Oxysterols receptor LXR-alpha (Homo sapiens) (UniProt Q13133). As to the kind of experiment: ATG_LXRa_TRANS: Attagene TRANS-FACTORIAL HepG2 Assay for human Liver X Receptor alpha (LXRa) (AID 2282980; active = hit-call score of the fitted dose curve at least 0.9, where 1 is the maximum). The note with it: HepG2 Attagene TRANS reporter, LXRa transactivation. The method in brief:
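Transfect HepG2 with GAL4-UAS multiplex reporter constructs (TRANS format, chimeric receptor-GAL4); treat 24 h; extract RNA, reverse-transcribe, PCR-amplify, FAM-label, HpaI-digest; resolve fragments by capillary electrophoresis. Upward response vs DMSO.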

The target in assay [3] is Oxysterols receptor LXR-beta (Homo sapiens) (UniProt P55055). Description: ATG_LXRb_TRANS: Attagene TRANS-FACTORIAL HepG2 Assay for human Liver X Receptor beta (LXRb) (AID 2282981; active = hit-call score of the fitted dose curve at least 0.9, where 1 is the maximum). The note with it: HepG2 Attagene TRANS GAL4-LXRb reporter, mRNA. The method in brief: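 Gain-of-signal mRNA reporter endpoint, DMSO as negative control. Transiently transfected HepG2 cells carrying the NR-Gal4 chimera and GAL4-UAS reporter units were treated 24 h; transcripts quantified by RT-PCR and capillary electrophoresis fluorescence.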
Chain of Oxysterols receptor LXR-beta (Homo sapiens) (P55055 whole entry, looked up, the tested form may be a part): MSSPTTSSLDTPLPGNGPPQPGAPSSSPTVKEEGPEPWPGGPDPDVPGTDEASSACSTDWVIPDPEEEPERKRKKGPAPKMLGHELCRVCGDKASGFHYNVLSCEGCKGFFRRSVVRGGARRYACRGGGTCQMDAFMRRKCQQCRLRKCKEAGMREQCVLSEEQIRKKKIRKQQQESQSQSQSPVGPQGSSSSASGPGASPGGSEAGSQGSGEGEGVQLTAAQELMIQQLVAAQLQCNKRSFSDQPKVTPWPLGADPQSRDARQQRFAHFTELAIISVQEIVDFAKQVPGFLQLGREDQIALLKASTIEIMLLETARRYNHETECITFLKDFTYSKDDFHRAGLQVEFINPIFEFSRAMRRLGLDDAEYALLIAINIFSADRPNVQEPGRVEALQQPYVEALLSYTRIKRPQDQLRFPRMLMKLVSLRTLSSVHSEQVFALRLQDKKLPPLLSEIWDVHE

Assay [4] can be described thus: ATG_M_06_TRANS: Attagene TRANS-FACTORIAL HepG2 Assay for M06 Transcription Factor (Internal Marker) (AID 2282983; active = hit-call score of the fitted dose curve at least 0.9, where 1 is the maximum). Particulars: HepG2 Attagene TRANS M06 internal marker reporter. In short, it runs like this:
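Transfect HepG2 with MRTUs → dose compounds 24 h → isolate RNA, oligo(dT) RT → PCR with reporter primers → 6-FAM primer extension → HpaI digest → CE fragment analysis. Positive direction vs DMSO.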

Assay [5] is described as follows: ATG_M_32_TRANS: Attagene TRANS-FACTORIAL HepG2 Assay for M32 Transcription Factor (Internal Marker) (AID 2282984; active = hit-call score of the fitted dose curve at least 0.9, where 1 is the maximum;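 also: transcript level of a background control reporter unit measured by RT-PCR and capillary electrophoresis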). Particulars: HepG2 Attagene TRANS M32 internal marker reporter. In short, it runs like this:
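Capillary electrophoresis of 6-FAM-labelled reporter fragments gives the signal; data fitted for gain over DMSO negative control. Source: HepG2 cells bearing transient multiple reporter transcription units, 24 h exposure.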

Assay [6] concerns the target Transcriptional activator Myb (Homo sapiens) (UniProt P10242). Description: ATG_Myb_CIS: Attagene CIS-FACTORIAL HepG2 Assay for human Myeloblastosis (Myb) Proto-Oncogene Transcription Factor (AID 2282986). Particulars: HepG2 Attagene CIS-FACTORIAL Myb reporter transcription; actives raise or lower the signal. In short, it runs like this: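 Fluorescence signals from capillary electrophoresis of RT-PCR-amplified reporter cDNA give the read-out. Cells: HepG2 transfected with multiple cis-regulated reporter units. Exposure lasts 24 hours; DMSO defines baseline for gain or loss of signal.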

The target in assay [7] is Nuclear respiratory factor 1 (Homo sapiens) (UniProt Q16656). As to the kind of experiment: ATG_NRF1_CIS: Attagene CIS-FACTORIAL HepG2 Assay for human Nuclear Respiratory Factor 1 (NRF1) Orphan Gene (AID 2282987). The note with it: HepG2 NRF1 cis-element reporter, Attagene multiplex; actives raise or lower the signal. The method in brief: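 Transcriptional reporter readout, one component of a 52-endpoint multiplexed HepG2 panel. Exposure 24 h; mRNA detected via RT-PCR and fluorescent capillary electrophoresis; fitting in both directions against DMSO.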
Chain of Nuclear respiratory factor 1 (Homo sapiens) (Q16656 whole entry, looked up): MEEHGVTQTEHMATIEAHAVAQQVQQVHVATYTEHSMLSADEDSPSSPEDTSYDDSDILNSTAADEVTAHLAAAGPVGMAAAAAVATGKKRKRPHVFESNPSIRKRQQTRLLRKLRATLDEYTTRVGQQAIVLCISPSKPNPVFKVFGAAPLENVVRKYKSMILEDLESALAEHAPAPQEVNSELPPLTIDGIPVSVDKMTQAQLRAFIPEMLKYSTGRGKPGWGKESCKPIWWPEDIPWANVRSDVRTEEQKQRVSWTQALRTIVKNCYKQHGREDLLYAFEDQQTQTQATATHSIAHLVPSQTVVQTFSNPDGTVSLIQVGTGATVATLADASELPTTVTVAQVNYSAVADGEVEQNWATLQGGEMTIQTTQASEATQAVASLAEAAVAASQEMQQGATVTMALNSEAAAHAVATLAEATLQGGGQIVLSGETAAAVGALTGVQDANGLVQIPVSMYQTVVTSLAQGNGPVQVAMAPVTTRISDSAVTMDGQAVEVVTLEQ

Assay [8] can be described thus: ATG_NFI_CIS: Attagene CIS-FACTORIAL HepG2 Assay for human Nuclear Factor I (NFI) (AID 2282989). The note with it: HepG2 cis-regulatory reporter, NFI response element transcription; actives raise or lower the signal. The method in brief: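 Read-out: reporter mRNA via RT-PCR plus capillary electrophoresis with fluorescence detection. Transiently transfected HepG2 (endogenous TF activity on cis promoters), 24 h compound exposure; gain or loss of signal fitted against DMSO.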

The target of assay [9] is Myc proto-oncogene protein (Homo sapiens) (UniProt P01106). Description: ATG_Myc_CIS: Attagene CIS-FACTORIAL HepG2 Assay for human Myelocytomatosis (Myc) Proto-Oncogene Transcription Factor (AID 2282990). Particulars: HepG2, Attagene cis-reporter transcription factor activity; actives raise or lower the signal. The method in brief:
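Read-out: fluorescent reporter mRNA fragments resolved by capillary electrophoresis after RT-PCR. Human HepG2 liver cells carried transfected cis-element reporter units and were dosed for 24 h. Gain or loss of signal fitted relative to DMSO baseline.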

Assay [10] is described as follows: ATG_NRF2_ARE_CIS: Attagene CIS-FACTORIAL HepG2 Assay for human Nuclear Factor Erythroid 2 Related Factor 2 (NFR2) response to Antioxidant Response Elements (ARE) (AID 2282992).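 As to AC50: reporter mRNA level measured by RT-PCR and capillary electrophoresis fluorescence.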 The note with it: HepG2 Attagene ARE/NRF2 reporter, transcription factor activity; actives raise or lower the signal. The method in brief: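 Multiplexed reporter mRNA profiling in HepG2 after a 24 h chemical exposure. Curves fitted in both directions relative to DMSO negative control.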

Assay [11] in a line: ATG_Oct_MLP_CIS: Attagene CIS-FACTORIAL HepG2 Assay for human Octamer-Binding Transcription Factor (Oct) (AID 2282993). The note with it: HepG2 Attagene cis-factorial Oct reporter, mRNA; actives raise or lower the signal. In short, it runs like this: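 Read-out: reporter mRNA via RT-PCR plus capillary electrophoresis of 6-FAM-labelled fragments. Transiently transfected HepG2, 24 h exposure, endogenous TF activity on cis elements. Gain or loss of signal fitted relative to DMSO.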

Assay [12] concerns the target Cellular tumor antigen p53 (Homo sapiens) (UniProt P04637). As to the kind of experiment: ATG_p53_CIS: Attagene CIS-FACTORIAL HepG2 Assay for human p53 Transcription Factor (AID 2282994). The note with it: HepG2 p53 cis-element reporter, Attagene mRNA; actives raise or lower the signal. In short, it runs like this:
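Multiplexed reporter mRNA assay in human HepG2 liver cells; cis-regulated units report endogenous factor activity. Values come from bidirectional curve fitting against DMSO negative control after 24 h treatment.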

Assay [13] has as its target Hepatocyte nuclear factor 4-alpha (Homo sapiens) (UniProt P41235). As to the kind of experiment: ATG_HNF4a_TRANS: Attagene TRANS-FACTORIAL HepG2 Assay for human Hepatocyte Nuclear Factor 4 alpha (HNF4a) (AID 2282982; active = hit-call score of the fitted dose curve at least 0.9, where 1 is the maximum). The note with it: HepG2 HNF4a transactivation reporter, mRNA readout. In short, it runs like this:
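Gain-of-signal mRNA induction, relative to DMSO vehicle, was read after 24 h compound treatment of HepG2 cells bearing transfected GAL4-UAS reporters. Detection used RT-PCR, 6-FAM primer extension and capillary electrophoresis.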

In assay [14] the target is Nuclear receptor subfamily 4 group A member 2 (Homo sapiens) (UniProt P43354). As to the kind of experiment: ATG_NURR1_TRANS: Attagene TRANS-FACTORIAL HepG2 Assay for human Nuclear Receptor Related Protein 1 (NURR1) (AID 2282985; active = hit-call score of the fitted dose curve at least 0.9, where 1 is the maximum). The note with it: HepG2 Attagene TRANS reporter, mRNA readout. The method in brief:
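HepG2 / transient MRTU transfection / 24 h compound exposure / RT-PCR + CE fluorescence of reporter mRNA / gain-of-signal vs DMSO.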

Assay [15] can be described thus: ATG_NF_kB_CIS: Attagene CIS-FACTORIAL HepG2 Assay for human Nuclear Factor Kappa B (NF-kB) (AID 2282991). Particulars: HepG2 Attagene cis-factorial NF-kB reporter mRNA; actives raise or lower the signal. The method in brief: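 HepG2, transient multi-reporter transfection, cis promoter elements (endogenous TFs). 24 h exposure. Total RNA → RT → PCR → 6-FAM label → HpaI → CE. Gain/loss vs DMSO.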

A short description of assay [16]: BSK_3C_TissueFactor: BioMAP Diversity Plus: 3C Assay for Tissue Factor Biomarker Activity (AID 2282997). The note with it: BioMAP 3C HUVEC, tissue factor biomarker readout; actives raise or lower the signal. The method in brief:
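ELISA read-out of Tissue Factor levels on human umbilical vein endothelium collected 24 h after chemical dosing. Gain or loss of signal was fitted relative to DMSO.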

Assay [17] is described as follows: BSK_3C_uPAR: BioMAP Diversity Plus: 3C Assay for Urokinase-type plasminogen activator receptor (uPAR) Biomarker Activity (AID 2282998). Particulars: BioMAP 3C HUVEC, uPAR biomarker ELISA; actives raise or lower the signal. In short, it runs like this: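 HUVEC primary cells; 24 h post-dose; uPAR by ELISA; gain or loss of signal fitted bidirectionally vs DMSO baseline.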

A short description of assay [18]: BSK_3C_VCAM1: BioMAP Diversity Plus: 3C Assay for Vascular cell adhesion molecule 1 (VCAM1) Biomarker Activity (AID 2282999). Particulars: BioMAP 3C HUVEC, VCAM1 ELISA, cytokine-stimulated; actives raise or lower the signal. In short, it runs like this:
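Human umbilical vein endothelial cells (3C system), biomarker read by ELISA 24 h after dosing; bidirectional fit against DMSO baseline. Cytotoxicity tracked by SRB total-protein staining in parallel cultures at biomarker time.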

Chain of Glucocorticoid receptor (Homo sapiens) (P04150 whole entry, looked up, the tested form may be a part): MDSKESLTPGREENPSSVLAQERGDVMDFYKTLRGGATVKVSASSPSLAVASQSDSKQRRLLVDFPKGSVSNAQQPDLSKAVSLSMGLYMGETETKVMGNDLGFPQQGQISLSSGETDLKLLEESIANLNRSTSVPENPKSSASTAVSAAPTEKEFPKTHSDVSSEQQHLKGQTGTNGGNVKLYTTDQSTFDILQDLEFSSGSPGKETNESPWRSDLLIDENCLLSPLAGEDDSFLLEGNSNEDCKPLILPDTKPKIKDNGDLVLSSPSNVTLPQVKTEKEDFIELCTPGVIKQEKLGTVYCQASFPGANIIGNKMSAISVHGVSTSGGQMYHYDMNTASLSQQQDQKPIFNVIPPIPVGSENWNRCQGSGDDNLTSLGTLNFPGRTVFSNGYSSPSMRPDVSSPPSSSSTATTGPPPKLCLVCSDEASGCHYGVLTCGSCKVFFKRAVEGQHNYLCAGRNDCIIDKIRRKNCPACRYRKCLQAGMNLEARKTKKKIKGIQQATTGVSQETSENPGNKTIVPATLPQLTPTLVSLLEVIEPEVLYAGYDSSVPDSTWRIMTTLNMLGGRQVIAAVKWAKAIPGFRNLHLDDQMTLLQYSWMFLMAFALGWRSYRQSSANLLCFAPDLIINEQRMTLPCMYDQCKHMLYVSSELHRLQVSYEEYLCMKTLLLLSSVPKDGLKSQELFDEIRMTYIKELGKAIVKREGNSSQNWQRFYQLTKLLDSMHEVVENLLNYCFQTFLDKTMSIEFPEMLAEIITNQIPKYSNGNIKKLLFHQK
Chain of Transcriptional activator Myb (Homo sapiens) (P10242 whole entry, looked up): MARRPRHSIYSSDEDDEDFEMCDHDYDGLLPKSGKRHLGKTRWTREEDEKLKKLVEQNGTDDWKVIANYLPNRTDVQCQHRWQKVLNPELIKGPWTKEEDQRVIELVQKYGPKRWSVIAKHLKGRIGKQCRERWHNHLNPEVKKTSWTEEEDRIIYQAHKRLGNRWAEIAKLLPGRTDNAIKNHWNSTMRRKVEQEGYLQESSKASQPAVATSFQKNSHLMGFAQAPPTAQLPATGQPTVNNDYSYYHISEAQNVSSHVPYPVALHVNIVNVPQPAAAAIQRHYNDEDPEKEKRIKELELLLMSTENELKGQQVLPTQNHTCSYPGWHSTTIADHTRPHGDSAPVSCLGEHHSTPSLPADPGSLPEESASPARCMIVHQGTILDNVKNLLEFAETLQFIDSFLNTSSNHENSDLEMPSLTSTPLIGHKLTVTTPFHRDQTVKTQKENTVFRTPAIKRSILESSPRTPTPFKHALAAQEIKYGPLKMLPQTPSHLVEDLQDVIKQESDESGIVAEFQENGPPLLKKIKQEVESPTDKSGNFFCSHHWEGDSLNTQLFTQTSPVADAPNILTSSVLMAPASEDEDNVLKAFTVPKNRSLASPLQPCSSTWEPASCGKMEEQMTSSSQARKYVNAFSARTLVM
Chain of Cellular tumor antigen p53 (Homo sapiens) (P04637 whole entry, looked up): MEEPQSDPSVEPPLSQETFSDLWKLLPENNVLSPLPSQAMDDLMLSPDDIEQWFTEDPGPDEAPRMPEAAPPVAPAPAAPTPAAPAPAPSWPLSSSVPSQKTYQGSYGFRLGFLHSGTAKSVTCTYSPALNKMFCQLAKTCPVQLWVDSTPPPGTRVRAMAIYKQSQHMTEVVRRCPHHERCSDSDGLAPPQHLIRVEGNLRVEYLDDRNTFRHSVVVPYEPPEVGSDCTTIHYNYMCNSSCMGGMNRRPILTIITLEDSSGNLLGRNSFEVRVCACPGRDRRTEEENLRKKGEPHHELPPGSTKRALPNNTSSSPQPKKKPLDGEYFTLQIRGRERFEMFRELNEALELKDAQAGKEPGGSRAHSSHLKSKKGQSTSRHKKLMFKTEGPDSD
Chain of Hepatocyte nuclear factor 4-alpha (Homo sapiens) (P41235 whole entry, looked up, the tested form may be a part): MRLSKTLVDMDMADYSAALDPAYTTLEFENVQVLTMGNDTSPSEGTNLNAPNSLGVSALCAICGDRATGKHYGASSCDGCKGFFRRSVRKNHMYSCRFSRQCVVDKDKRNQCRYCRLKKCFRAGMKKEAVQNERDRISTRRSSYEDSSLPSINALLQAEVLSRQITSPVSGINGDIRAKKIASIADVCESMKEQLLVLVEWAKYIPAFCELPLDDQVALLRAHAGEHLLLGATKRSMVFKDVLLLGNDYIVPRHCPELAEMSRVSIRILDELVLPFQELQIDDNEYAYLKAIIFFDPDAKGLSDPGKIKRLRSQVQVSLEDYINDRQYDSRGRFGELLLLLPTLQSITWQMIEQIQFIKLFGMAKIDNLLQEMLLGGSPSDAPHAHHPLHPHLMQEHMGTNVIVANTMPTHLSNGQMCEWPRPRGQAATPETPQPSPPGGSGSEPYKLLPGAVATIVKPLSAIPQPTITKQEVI
Chain of Oxysterols receptor LXR-alpha (Homo sapiens) (Q13133 whole entry, looked up, the tested form may be a part): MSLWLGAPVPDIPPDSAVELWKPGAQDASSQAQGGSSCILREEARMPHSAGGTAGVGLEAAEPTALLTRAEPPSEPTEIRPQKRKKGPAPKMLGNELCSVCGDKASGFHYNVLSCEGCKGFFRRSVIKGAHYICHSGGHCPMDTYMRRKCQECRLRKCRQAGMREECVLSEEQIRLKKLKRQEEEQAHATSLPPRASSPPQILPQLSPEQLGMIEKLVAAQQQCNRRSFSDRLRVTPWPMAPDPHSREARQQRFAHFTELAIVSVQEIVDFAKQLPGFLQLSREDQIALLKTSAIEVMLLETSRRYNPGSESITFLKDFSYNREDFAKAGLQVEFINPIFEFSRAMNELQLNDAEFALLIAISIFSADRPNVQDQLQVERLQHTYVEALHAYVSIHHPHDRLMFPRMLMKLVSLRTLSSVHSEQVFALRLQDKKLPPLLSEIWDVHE
Chain of Myc proto-oncogene protein (Homo sapiens) (P01106 whole entry, looked up, the tested form may be a part): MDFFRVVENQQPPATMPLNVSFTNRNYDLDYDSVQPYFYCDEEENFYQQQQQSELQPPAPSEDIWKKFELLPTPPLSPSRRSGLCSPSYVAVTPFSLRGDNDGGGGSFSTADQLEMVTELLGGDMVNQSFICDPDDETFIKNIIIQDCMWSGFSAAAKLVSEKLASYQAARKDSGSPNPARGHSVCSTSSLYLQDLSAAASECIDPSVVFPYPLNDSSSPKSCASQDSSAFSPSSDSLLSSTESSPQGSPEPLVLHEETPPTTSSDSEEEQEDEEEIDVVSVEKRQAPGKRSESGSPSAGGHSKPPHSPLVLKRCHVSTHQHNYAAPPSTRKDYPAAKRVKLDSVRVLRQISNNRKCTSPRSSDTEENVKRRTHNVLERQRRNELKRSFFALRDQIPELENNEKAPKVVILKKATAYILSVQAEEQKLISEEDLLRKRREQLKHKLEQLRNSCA
Chain of Nuclear receptor subfamily 4 group A member 2 (Homo sapiens) (P43354 whole entry, looked up): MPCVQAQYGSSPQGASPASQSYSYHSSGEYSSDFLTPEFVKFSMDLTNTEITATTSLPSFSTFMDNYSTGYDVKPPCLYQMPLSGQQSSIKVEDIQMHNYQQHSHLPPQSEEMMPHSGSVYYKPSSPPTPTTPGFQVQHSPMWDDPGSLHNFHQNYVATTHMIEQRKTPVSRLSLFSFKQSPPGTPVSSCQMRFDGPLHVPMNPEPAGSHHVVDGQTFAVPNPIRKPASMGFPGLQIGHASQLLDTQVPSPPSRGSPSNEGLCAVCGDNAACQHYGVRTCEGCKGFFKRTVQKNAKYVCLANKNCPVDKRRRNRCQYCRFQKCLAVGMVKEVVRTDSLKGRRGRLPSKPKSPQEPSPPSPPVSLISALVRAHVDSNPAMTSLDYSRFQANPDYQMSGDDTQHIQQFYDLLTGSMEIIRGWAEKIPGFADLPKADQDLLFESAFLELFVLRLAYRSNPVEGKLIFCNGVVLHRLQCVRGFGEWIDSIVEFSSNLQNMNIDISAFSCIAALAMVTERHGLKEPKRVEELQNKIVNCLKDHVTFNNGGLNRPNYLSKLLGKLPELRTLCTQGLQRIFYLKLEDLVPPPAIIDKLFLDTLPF

For the compound `CC1COC(=O)O1` (configuration not stated), the compound was called inactive in assay [1], in assay [2], in [3], in [4], in assay [5] and in assay [6]. The compound was called inactive in assay [7], in assay [8], in assay [9], in assay [10], in assay [11] and in [12].
Regarding `CC(C)CCOC(=O)CC(C)C`, the result in assay [1], in [2], in assay [3], in assay [13], in [5] and in assay [14] was inactive. Moreover, the call in assay [6], in assay [7], in [9], in assay [10], in assay [11] and in [12] was inactive.
With `c1ccc(OCCOc2ccccc2)cc1`, the result in assay [1], in [2], in assay [13], in assay [4], in [5] and in [6] was inactive. The compound was called inactive in assay [7], in [8], in assay [9], in [15], in [10] and in assay [11]. Moreover, the compound was classed as inactive in [12], in assay [17] and in [18]. Also, the AC50 in assay [16] was 1.24 µM (active) and 1.4 µM (active).
For the compound `CCC(C)(C)c1cc(O)c(C(C)(C)CC)cc1O`, the compound was called inactive in assay [1], in [2], in assay [3], in [4], in assay [9] and in [11]. Moreover, the concentration at half-maximal activity (AC50) was 9.69 µM (active) in assay [6]; 12.3 µM (active) in assay [7]; 5.78 µM (active) in [8]; 3.81 µM (active) in assay [10]; 33.4 µM (active) in [12].
Regarding `CC=CC(=O)C1=C(C)C=CCC1(C)C`, the result in [1], in assay [2], in assay [3], in assay [13], in [14] and in [6] was inactive. In addition, the compound was called inactive in assay [7], in assay [8], in assay [9], in [15], in [10] and in assay [11]. Moreover, the compound was classed as inactive in assay [12], in assay [16], in [17] and in assay [18].
